mHTT CaM bind: mHTT-calmodulin interaction abrogation | P42858 | inhibition, % at 15 µM | AlphaScreen His-mHTT/GST-CaM binding, luminescence | hit rate 3.6% among 190,000;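 also: 0% = both proteins with DMSO and 100% = one protein alone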
Target sequence (P42858 whole entry, looked up, stated change not applied): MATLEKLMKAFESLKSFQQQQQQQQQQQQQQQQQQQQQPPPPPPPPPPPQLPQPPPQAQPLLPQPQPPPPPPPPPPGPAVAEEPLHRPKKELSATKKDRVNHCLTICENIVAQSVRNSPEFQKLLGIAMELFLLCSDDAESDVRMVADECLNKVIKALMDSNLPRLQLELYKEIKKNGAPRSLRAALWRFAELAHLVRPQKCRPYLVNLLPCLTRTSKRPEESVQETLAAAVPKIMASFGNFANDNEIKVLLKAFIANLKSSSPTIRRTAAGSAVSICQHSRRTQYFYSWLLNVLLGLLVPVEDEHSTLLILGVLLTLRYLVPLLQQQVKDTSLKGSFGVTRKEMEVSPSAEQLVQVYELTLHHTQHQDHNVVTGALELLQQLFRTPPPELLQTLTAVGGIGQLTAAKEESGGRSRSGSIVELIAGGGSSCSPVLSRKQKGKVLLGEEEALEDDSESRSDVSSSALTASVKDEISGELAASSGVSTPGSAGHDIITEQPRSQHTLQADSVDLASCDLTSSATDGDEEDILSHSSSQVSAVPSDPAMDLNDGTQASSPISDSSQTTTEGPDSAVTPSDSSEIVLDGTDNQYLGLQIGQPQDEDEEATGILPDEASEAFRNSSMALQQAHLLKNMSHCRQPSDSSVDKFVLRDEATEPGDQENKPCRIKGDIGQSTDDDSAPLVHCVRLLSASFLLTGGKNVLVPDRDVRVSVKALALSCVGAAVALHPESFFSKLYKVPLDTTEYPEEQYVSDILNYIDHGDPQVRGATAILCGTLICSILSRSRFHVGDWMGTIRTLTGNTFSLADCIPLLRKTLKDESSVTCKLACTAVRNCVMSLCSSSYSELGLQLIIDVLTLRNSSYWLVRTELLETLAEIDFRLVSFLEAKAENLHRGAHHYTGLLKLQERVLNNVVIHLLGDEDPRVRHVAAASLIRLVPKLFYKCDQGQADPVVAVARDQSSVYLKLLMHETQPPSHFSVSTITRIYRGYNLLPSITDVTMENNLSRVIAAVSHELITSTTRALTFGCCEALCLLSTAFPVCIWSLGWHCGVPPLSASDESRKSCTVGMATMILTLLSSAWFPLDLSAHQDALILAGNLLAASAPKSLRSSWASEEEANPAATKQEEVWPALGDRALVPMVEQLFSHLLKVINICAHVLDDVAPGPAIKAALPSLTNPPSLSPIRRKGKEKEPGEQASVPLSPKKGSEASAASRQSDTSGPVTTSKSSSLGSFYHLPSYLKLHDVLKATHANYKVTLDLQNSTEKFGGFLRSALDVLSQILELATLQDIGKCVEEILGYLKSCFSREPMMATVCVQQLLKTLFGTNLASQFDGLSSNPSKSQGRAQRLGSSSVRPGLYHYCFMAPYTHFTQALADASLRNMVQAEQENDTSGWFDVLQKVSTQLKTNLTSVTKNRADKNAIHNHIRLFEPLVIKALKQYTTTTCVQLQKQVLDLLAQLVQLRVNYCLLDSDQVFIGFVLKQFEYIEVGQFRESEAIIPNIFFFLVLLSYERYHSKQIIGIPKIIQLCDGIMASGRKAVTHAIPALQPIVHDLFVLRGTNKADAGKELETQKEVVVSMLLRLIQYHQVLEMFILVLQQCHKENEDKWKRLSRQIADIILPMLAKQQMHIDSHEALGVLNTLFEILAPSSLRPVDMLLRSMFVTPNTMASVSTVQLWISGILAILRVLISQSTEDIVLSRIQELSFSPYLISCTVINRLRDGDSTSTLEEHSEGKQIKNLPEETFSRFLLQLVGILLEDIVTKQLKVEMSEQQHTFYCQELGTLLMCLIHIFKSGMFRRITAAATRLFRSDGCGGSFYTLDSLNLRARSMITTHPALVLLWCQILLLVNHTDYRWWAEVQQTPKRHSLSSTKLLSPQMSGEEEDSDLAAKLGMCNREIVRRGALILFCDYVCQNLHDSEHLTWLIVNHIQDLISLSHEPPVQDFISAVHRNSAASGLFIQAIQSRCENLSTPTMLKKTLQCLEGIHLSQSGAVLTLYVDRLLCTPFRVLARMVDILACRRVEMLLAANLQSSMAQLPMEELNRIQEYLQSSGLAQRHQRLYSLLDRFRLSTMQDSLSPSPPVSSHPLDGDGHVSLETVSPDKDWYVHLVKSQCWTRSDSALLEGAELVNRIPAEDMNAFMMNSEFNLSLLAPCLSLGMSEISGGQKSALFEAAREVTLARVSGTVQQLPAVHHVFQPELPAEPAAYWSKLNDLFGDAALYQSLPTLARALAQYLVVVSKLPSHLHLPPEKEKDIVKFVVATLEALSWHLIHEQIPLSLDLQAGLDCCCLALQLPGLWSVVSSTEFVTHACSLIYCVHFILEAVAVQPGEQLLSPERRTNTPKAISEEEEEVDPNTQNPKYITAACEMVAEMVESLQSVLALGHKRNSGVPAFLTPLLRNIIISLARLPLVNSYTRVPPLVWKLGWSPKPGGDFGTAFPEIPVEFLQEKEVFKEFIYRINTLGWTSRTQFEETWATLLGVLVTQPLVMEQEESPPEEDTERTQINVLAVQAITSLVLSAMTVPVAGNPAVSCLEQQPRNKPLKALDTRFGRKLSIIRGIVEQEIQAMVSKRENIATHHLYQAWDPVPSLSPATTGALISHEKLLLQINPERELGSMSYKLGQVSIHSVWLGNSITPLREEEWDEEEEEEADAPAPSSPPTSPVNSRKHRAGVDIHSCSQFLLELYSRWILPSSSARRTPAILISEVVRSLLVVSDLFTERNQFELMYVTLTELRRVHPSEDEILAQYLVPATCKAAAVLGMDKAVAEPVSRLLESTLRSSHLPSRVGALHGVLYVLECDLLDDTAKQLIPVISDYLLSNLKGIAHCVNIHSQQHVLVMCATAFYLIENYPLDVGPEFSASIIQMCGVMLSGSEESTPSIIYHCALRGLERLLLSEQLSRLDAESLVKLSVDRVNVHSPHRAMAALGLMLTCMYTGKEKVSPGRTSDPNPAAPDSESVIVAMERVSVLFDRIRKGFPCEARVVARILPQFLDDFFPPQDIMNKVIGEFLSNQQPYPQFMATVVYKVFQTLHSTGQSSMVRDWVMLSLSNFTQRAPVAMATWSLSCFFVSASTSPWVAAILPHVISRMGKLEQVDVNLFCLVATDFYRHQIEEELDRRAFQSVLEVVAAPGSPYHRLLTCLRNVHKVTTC
Pf apPOL block: Pf-apPOL DNA polymerase inhibition. Recombinant Pf-apPOL, molecular beacon fluorescence, 1.5 h. inhibition, % at 10 µM. hit rate 0.25% among 210,000
The depositor's hits bear a star; i = inactive; · = not tested or not shown; ! = not confirmed by another sample. The sample as a whole holds a higher share of hits than the screen did. Rule as the data show it: active = inhibition above about 50%; inactive = the rest.

SMILES	mHTT CaM bind	Pf apPOL block
O=[N+]([O-])c1ccc2nc(Nc3ccc(Cl)c(Cl)c3)c(Nc3ccc(Cl)c(Cl)c3)nc2c1	-3.2	·
O=C(Nc1cc(Cl)ccc1O)c1cccc(S(=O)(=O)N2CCCC2)c1	50.7*	-5.3
Cc1ccc(OCC(=O)Nc2ccc(N3CCCC3)cc2)cc1C	99.1*	4.3
CC1CCN(C(=O)CS(=O)(=O)c2cn(Cc3ccc(F)cc3)c3ccccc23)CC1	32.0	1.2
CC(C)c1ccc(NC(=O)C2CC2c2ccccc2)cc1 (centres undefined)	-4.8	1.5
O=C(c1ccccn1)N1CCC(OCc2nc(C3CC3)no2)CC1	-4.7	-6.4
O=C(c1ccc(-c2cccnc2)nc1)N1CCN(c2cccc(Cl)c2)CC1	75.9*	0.9
CC1=Nc2c([nH]c3ccccc23)-c2cc(C)ccc2N1	70.2*	1.5
CC(=O)N(C1=C(N2CCCCC2)C(=O)c2ccccc2C1=O)c1cccc(F)c1	16.0	-9.7
O=C(ON1C(=O)C2C3C=CC(O3)C2C1=O)c1cccnc1Oc1ccccc1 (centres undefined)	·	77.2*
CCCCC(=O)NC(c1ccc(N(CC)CC)cc1)c1ccc2cccnc2c1O (centres undefined)	98.0*	-13.2
COc1ccc(C2(C(=O)NCC34CCCC3N(C)C(=O)CC4)CC2)cc1 (centres undefined)	-2.4	2.8
Cc1cccc(S(=O)(=O)N2CC3CN(S(=O)(=O)c4cnc[nH]4)CC(C2)O3)c1	-1.8	-6.3
CCc1cc(-c2[nH]ncc2-c2ccccc2)c(O)cc1OC	100.0*	-2.3
COc1ccccc1N1CCN(C(=O)CSCc2ccccc2Cl)CC1	28.6	-1.8
CC1CCN(C(=O)c2ccc3c(c2)CC(=O)N3Cc2cccc(F)c2)CC1	56.6*	-2.2
CCC(C)NCC(O)COCC12CC3CC(CC(C3)C1)C2 (centres undefined)	0.7	-1.6
Cc1ccccc1-n1nc2c(c1NC(=O)c1cccc(Br)c1)CS(=O)(=O)C2	3.0	-1.0
Cc1nc2c(C(=O)NCCc3ccccc3)cnn2c(C)c1Cc1ccc(F)cc1	80.0*	-4.2
COc1ccc(-n2c(CN3CCN(C(=O)NC(C)C)CC3)nc3cccnc32)cc1	-5.1	4.0
CC1C(=O)N2CCCc3cc(NC(=O)C(=O)NCc4ccc5c(c4)OCO5)cc1c32 (centres undefined)	24.6	3.7
O=C(c1cc([N+](=O)[O-])ccc1N1CCCC1)N1CCOCC1	-2.1	-4.3
Cc1ccc(Nc2cc(-n3cccn3)ncn2)cc1	-0.5	-3.9
Cn1nc(C(=O)NCc2ccc3c(c2)OCO3)c2c1CCN(C(=O)Cc1cccs1)C2	54.0*	-5.1
CCCCC(C(=O)O)n1c(O)c(C=C2C=Nc3ccccc32)sc1=S (centres undefined)	99.5*	24.9
SMILES	mHTT CaM bind	Pf apPOL block
CCC(=O)N(C)CC(=O)N1N=C(c2cccs2)CC1c1ccc(C)cc1 (centres undefined)	14.2	-2.0
Cc1cc2nn(-c3ccccc3)nc2cc1NC(=O)Cc1ccccc1	-4.2	-1.1
CCN(CC)CCCNC(=O)c1cc(-c2ccc(Br)s2)nc2ccccc12	5.0	-3.3
Cc1ccc(C2CC(c3ccccc3Cl)=NN2C(=O)CN(C)C(=O)C2CC2)cc1 (centres undefined)	88.2*	0.6
CCCc1nc2cccnc2n1C1CCN(C(=O)c2ccc(OC)cc2)C1 (centres undefined)	6.1	2.8
CSc1nc(=O)[nH]nc1SCc1ccccc1	-3.9	-4.1
Cc1[nH]c2ccccc2c1-c1csc(-c2cccnc2)n1	33.0	-0.4
Cc1cccc(-n2nc3c(c2NC(=O)c2ccc(F)cc2)CS(=O)(=O)C3)c1C	3.0	-5.8
O=[N+]([O-])c1cc([N+](=O)[O-])c2cccnc2c1Nc1ccc(N2CCOCC2)cc1	56.0*	-1.6
COc1ccc(-n2cc(C(=O)N3CCc4ccccc4C3)nn2)cc1	-4.7	-5.7
O=Cc1cc(Cc2ccccc2)cc([N+](=O)[O-])c1O	100.3*	-1.4
COc1ccc(C2=C/C(=C\c3cccs3)C(=O)O2)cc1	7.0	-12.0
O=C(OCc1cc(-c2cccs2)on1)c1ccc(S(=O)(=O)N2CCCC2)cc1	-4.1	-1.8
CCCCNC(=O)C1CC(=O)N(CCc2ccccc2)C1 (centres undefined)	-3.8	-1.2
CCOCCCNC(=O)c1nc(-c2cccc(F)c2)n2c1CCCCC2	20.3	-2.0
c1ccc(CNCCN2CCNCC2)nc1	100.2*	-1.8
O=C(COc1ccc(Cl)cc1)N1CCC(N2CCc3ccccc32)CC1	85.5*	-4.3
CCCCCCN1C[C@@H](n2cc(C3CC3)nn2)[C@H](O)C[C@@H]1c1ccc(OC)cc1	36.2	0.2
CCOc1cc(C2Nc3ccccc3NC3=C2C(=O)CC(c2cccs2)C3)cc(Cl)c1O (centres undefined)	28.0	-12.4
O=C(CCN1C(=O)c2cccc([N+](=O)[O-])c2C1=O)Nc1ccc(N2CCOCC2)cc1	-3.4	-5.6
O=C(Nc1cccc(Cl)c1)N1CCC2(CC1)Nc1ccccc1-n1cccc12	24.1	-0.9
Cc1ccc(Oc2ccc(-c3noc(-c4cnccn4)n3)cc2)cc1	-25.1	-2.8
CC(C)C(=O)N(C)CC(=O)N1N=C(c2ccccc2F)CC1c1ccc(F)cc1 (centres undefined)	14.3	-1.8
Cc1ccc(C(=O)N2CCC(CCNS(=O)(=O)c3ccc(C)c(C)c3)CC2)cc1	40.1	2.4
CCC(=O)c1c(N2CCCC2)cc(C)oc1=O	-0.6	·
SMILES	mHTT CaM bind	Pf apPOL block
O=[N+]([O-])c1cc([N+](=O)[O-])c2cc(-c3ccco3)[nH]c2c1	52.8*	·
Cc1ccc(C)c(N2CCN(C(=O)C3CCC3)CC2)c1	0.0	-3.8
Cc1cccc(NCN2C(=O)S/C(=C\c3ccccc3F)C2=O)c1	54.0*	-3.7
COCOCCn1cc(CN2CCS(=O)(=O)N(Cc3ccc(-c4ccc(F)cc4)cc3)C(C)C2=O)nn1 (centres undefined)	62.6*	14.0
Cc1ccc(CSc2nc3[nH]ncc3c(=O)n2-c2cccc(C)c2)cc1	46.0	-9.1
Cn1nc(C(=O)NCc2ccc(F)cc2)c2c1CCN(C(=O)c1ccccc1F)C2	82.0*	-13.0
O=[N+]([O-])c1ccc(-c2ccc(N=Cc3ccccc3)cc2)cc1	-4.0	18.6
COc1ccccc1NC(=O)c1c(NCc2ccccn2)sc2c1CCC(C)C2 (centres undefined)	46.0	-16.3
CCOc1cccc2c1OC(c1cc(OC)ccc1OC)N1N=C(c3ccco3)CC21 (centres undefined)	8.0	-20.1
COc1ccc(C2=C(CN(C)C)C(c3ccccc3)c3ccccc3O2)cc1 (centres undefined)	71.0*	0.2
COc1ccc(C2C(C(C)=O)=C(O)C(=O)N2CCCC(=O)O)c(OC)c1 (centres undefined)	-0.5	-2.5
Cc1ccc(-c2nn(C)c(=O)c3ccccc23)cc1S(=O)(=O)NCCCO	0.0	95.1*
O=C1CSC(=O)N1CC(O)Cn1c2ccc(Br)cc2c2cc(Br)ccc21 (centres undefined)	27.2	·
COc1ccccc1N1CCN(CC(O)COc2cccc3ccccc23)CC1 (centres undefined)	23.0	-6.6
Cc1cc(C2C(C#N)=C(N)N(c3ccc(F)cc3)C3=C2C(=O)CCC3)c(C)s1 (centres undefined)	12.0	-2.2
CN1CCN(C(=N)C(C#N)=Cc2[nH]c3ccccc3c2O)CC1	24.0	1.2
COc1cc2c(cc1OC)C(SC)=NC(C)(C)C2	-1.0	94.9*!
CNC(=O)CN1c2ccccc2C(C)(C)C12C=Cc1cc([N+](=O)[O-])ccc1O2 (centres undefined)	96.0*	-4.1
CC(NC(=O)c1ccc(-c2ccnc(N3CCCC3)n2)cc1)c1cccnc1 (centres undefined)	18.6	3.4
Cc1nc(C)c(-c2nnc(NC(=O)CCOc3ccccc3)o2)s1	63.6*	-2.7
CCCOc1ccccc1/C=C/c1[nH]c(=O)[nH]c(=O)c1[N+](=O)[O-]	1.8	-1.4
